Measured values: PubChem BioAssay AID1159580 (chemical genetic matrix, 2015)
Screen size: about 5,500 compounds; about 2,000 (36%) were called active. Inconclusive results (about 18%) are left out. Cut-off read from the data, not from the text of the source: active = normalized growth mostly below about 0.91 (no sharp cut-off); inconclusive = no clear call, values can overlap the other calls; inactive = mostly above about 0.92. The list shows a part of the results.

Assay: chemical genetic growth profiling, strain panel (AID 1159580);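 note: tested at 20 µM; growth read once vehicle control cultures reached saturation at 30 °C; 1 = growth at the plate median or of vehicle wells; lower values mean less growth of the strain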
Settings: growth OD
[1] = S. cerevisiae deletion strains, locus YAL013W, strain DEP1, stronger effect = lower value
[2] = S. cerevisiae deletion strains, locus YBR229C, strain ROT2, stronger effect = lower value
[3] = S. cerevisiae deletion strains, locus YCL061C, strain MRC1, stronger effect = lower value
[4] = S. cerevisiae deletion strains, locus YDL101C, strain DUN1, stronger effect = lower value
[5] = S. cerevisiae deletion strains, locus YDR150W, strain NUM1, stronger effect = lower value
[6] = S. cerevisiae deletion strains, locus YEL061C, strain CIN8, stronger effect = lower value
[7] = S. cerevisiae deletion strains, locus YGR078C, strain PAC10, stronger effect = lower value
[8] = S. cerevisiae deletion strains, locus YHR030C, strain SLT2, stronger effect = lower value
[9] = S. cerevisiae deletion strains, locus YHR087W, strain rtc3, stronger effect = lower value
[10] = S. cerevisiae deletion strains, locus YJR043C, strain POL32, stronger effect = lower value
[11] = S. cerevisiae deletion strains, locus YJR075W, strain HOC1, stronger effect = lower value
[12] = S. cerevisiae deletion strains, locus YLR039C, strain RIC1, stronger effect = lower value
[13] = S. cerevisiae deletion strains, locus YLR058C, strain SHM2 (second series), stronger effect = lower value
[14] = S. cerevisiae deletion strains, locus YLR085C, strain ARP6, stronger effect = lower value
[15] = S. cerevisiae deletion strains, locus YLR262C, strain YPT6, stronger effect = lower value
[16] = S. cerevisiae deletion strains, locus YML094W, strain GIM5, stronger effect = lower value
[17] = S. cerevisiae deletion strains, locus YMR219W, strain ESC1, stronger effect = lower value
[18] = S. cerevisiae deletion strains, locus YMR263W, strain SAP30, stronger effect = lower value
[19] = S. cerevisiae deletion strains, locus YMR307W, strain GAS1, stronger effect = lower value
[20] = S. cerevisiae deletion strains, locus YNL153C, strain GIM3, stronger effect = lower value
[21] = S. cerevisiae deletion strains, locus YNL298W, strain CLA4 (second series), stronger effect = lower value
[22] = S. cerevisiae deletion strains, locus YNL322C, strain KRE1, stronger effect = lower value
[23] = S. cerevisiae deletion strains, locus YNR030W, strain Alg12, stronger effect = lower value
[24] = S. cerevisiae deletion strains, locus YOL006C, strain TOP1, stronger effect = lower value
[25] = S. cerevisiae deletion strains, locus YPL055C, strain LGE1, stronger effect = lower value
[26] = S. cerevisiae deletion strains, locus YPL241C, strain CIN2, stronger effect = lower value
[27] = S. cerevisiae deletion strains, locus YPR135W, strain CTF4, stronger effect = lower value
[28] = S. cerevisiae deletion strains, locus YDL134C, strain PPH21, stronger effect = lower value
[29] = S. cerevisiae deletion strains, locus YKL190W, strain CNB1, stronger effect = lower value
[30] = S. cerevisiae strains, strain wild type, stronger effect = lower value

Measured: normalized growth

O=C(CSc1ccc(C(F)(F)F)cn1)N1CCc2c([nH]c3ccccc23)C1C(F)(F)F (stereo not drawn)
inactive: [1] 1 | [2] 0.995 | [3] 1.01 | [4] 1 | [5] 1.02 | [6] 0.959 | [7] 0.984 | [8] 1.01 | [9] 0.974 | S. cerevisiae deletion strains, locus YJL187C, strain SWE1, stronger effect = lower value 1.02 | [10] 1.01 | [11] 0.965 | [12] 0.999 | [13] 1.01 | [14] 1 | [15] 0.982 | [16] 0.997 | [17] 1.01 | [18] 1.01 | [19] 0.935 | [20] 0.998 | [21] 1.01 | [22] 0.991 | [23] 0.916 | [24] 1.08 | [25] 0.954 | [26] 0.936 | [27] 0.907

O=C(O)COCC(=O)N1CCc2c([nH]c3ccccc23)C1C(F)(F)F (stereo not drawn)
active: [14] 1.33 [resistant]
inactive: [1] 1.01 | [2] 0.998 | [4] 1.02 | [28] 1.01 | [5] 0.949 | [6] 1.01 | [7] 1.03 | [8] 1.06 | [9] 1.01 | [10] 1.02 | [11] 1.06 | [29] 1.03 | [12] 1.03 | [13] 1.02 | [15] 0.998 | [16] 1.04 | [17] 1 | [18] 0.954 | [19] 1.24 | [20] 1.01 | [21] 1.05 | [22] 1.02 | [23] 1.06 | [25] 0.961 | [26] 1.07 | [27] 1.05 | [30] 1.02

Cc1ccccc1C(=O)N1CCc2c([nH]c3ccccc23)C1C(F)(F)F (stereo not drawn)
inactive: S. cerevisiae deletion strains, locus YAR019C, strain CDC15, stronger effect = lower value 0.982 | S. cerevisiae deletion strains, locus YBL105C, strain PKC1, stronger effect = lower value 0.985 | S. cerevisiae deletion strains, locus YBR135W, strain CKS1, stronger effect = lower value 0.986 | S. cerevisiae deletion strains, locus YBR136W, strain MEC1, stronger effect = lower value 0.968 | S. cerevisiae deletion strains, locus YBR160W, strain CDC28, stronger effect = lower value 0.988 | S. cerevisiae deletion strains, locus YDL017W, strain CDC7, stronger effect = lower value 0.989 | S. cerevisiae deletion strains, locus YDL028C, strain MPS1, stronger effect = lower value 0.979 | [4] 0.978 | S. cerevisiae deletion strains, locus YDL108W, strain KIN28, stronger effect = lower value 0.98 | S. cerevisiae deletion strains, locus YDL132W, strain cdc53, stronger effect = lower value 0.988 | S. cerevisiae deletion strains, locus YDL214C, strain PRR2, stronger effect = lower value 0.938 | S. cerevisiae deletion strains, locus YDR052C, strain DBF4, stronger effect = lower value 0.989 | S. cerevisiae deletion strains, locus YDR054C, strain cdc34, stronger effect = lower value 0.976 | S. cerevisiae deletion strains, locus YDR226W, strain ADK1, stronger effect = lower value 0.985 | S. cerevisiae deletion strains, locus YDR477W, strain SNF1, stronger effect = lower value 0.962 | S. cerevisiae deletion strains, locus YER123W, strain YCK3, stronger effect = lower value 0.9 | S. cerevisiae deletion strains, locus YER133W, strain GLC7, stronger effect = lower value 0.948 | S. cerevisiae deletion strains, locus YFL009W, strain cdc4, stronger effect = lower value 0.979 | S. cerevisiae deletion strains, locus YFL029C, strain CAK1, stronger effect = lower value 0.972 | S. cerevisiae deletion strains, locus YFR003C, strain YPI1, stronger effect = lower value 0.987 | S. cerevisiae deletion strains, locus YFR019W, strain FAB1, stronger effect = lower value 0.954 | S. cerevisiae deletion strains, locus YFR028C, strain CDC14, stronger effect = lower value 0.978 | S. cerevisiae deletion strains, locus YGR040W, strain KSS1, stronger effect = lower value 0.927 | S. cerevisiae deletion strains, locus YGR052W, strain FMP48, stronger effect = lower value 0.955 | S. cerevisiae deletion strains, locus YGR092W, strain DBF2, stronger effect = lower value 0.978 | [8] 0.881 | S. cerevisiae deletion strains, locus YHR079C, strain IRE1, stronger effect = lower value 0.878 | S. cerevisiae deletion strains, locus YHR082C, strain KSP1, stronger effect = lower value 0.927 | S. cerevisiae deletion strains, locus YHR205W, strain SCH9, stronger effect = lower value 0.83 | S. cerevisiae deletion strains, locus YIL147C, strain SLN1, stronger effect = lower value 0.976 | S. cerevisiae deletion strains, locus YJL095W, strain BCK1, stronger effect = lower value 0.908 | S. cerevisiae deletion strains, locus YJL128C, strain PBS2, stronger effect = lower value 0.927 | S. cerevisiae deletion strains, locus YJL157C, strain FAR1, stronger effect = lower value 0.976 | S. cerevisiae deletion strains, locus YJR016C, strain ILV3, stronger effect = lower value 0.989 | S. cerevisiae deletion strains, locus YJR066W, strain TOR1 (second series), stronger effect = lower value 0.934 | S. cerevisiae deletion strains, locus YJR066W, strain TOR1, stronger effect = lower value 0.943 | S. cerevisiae deletion strains, locus YKL048C, strain ELM1, stronger effect = lower value 0.977 | S. cerevisiae deletion strains, locus YKL067W, strain YNK1, stronger effect = lower value 0.95 | S. cerevisiae deletion strains, locus YKL101W, strain HSL1, stronger effect = lower value 0.909 | S. cerevisiae deletion strains, locus YKL193C, strain SDS22, stronger effect = lower value 0.99 | S. cerevisiae deletion strains, locus YKL203C, strain TOR2, stronger effect = lower value 1.01 | S. cerevisiae deletion strains, locus YLR133W, strain CKI1, stronger effect = lower value 0.929 | S. cerevisiae deletion strains, locus YLR403W, strain SFP1, stronger effect = lower value 0.93 | S. cerevisiae deletion strains, locus YML070W, strain DAK1, stronger effect = lower value 0.905 | S. cerevisiae deletion strains, locus YMR001C, strain CDC5, stronger effect = lower value 0.97 | S. cerevisiae deletion strains, locus YMR205C, strain PFK2 (second series), stronger effect = lower value 0.945 | S. cerevisiae deletion strains, locus YMR277W, strain FCP1, stronger effect = lower value 0.991 | S. cerevisiae deletion strains, locus YNL006W, strain LST8, stronger effect = lower value 1 | S. cerevisiae deletion strains, locus YNL020C, strain ARK1, stronger effect = lower value 0.95 | S. cerevisiae deletion strains, locus YNL161W, strain CBK1, stronger effect = lower value 0.996 | S. cerevisiae deletion strains, locus YNL183C, strain NPR1, stronger effect = lower value 0.894 | S. cerevisiae deletion strains, locus YNL207W, strain RIO2, stronger effect = lower value 0.982 | S. cerevisiae deletion strains, locus YNL222W, strain SSU72, stronger effect = lower value 0.991 | S. cerevisiae deletion strains, locus YNL307C, strain MCK1 (second series), stronger effect = lower value 0.936 | S. cerevisiae deletion strains, locus YOL078W, strain AVO1, stronger effect = lower value 0.991 | S. cerevisiae deletion strains, locus YOL136C, strain PFK27, stronger effect = lower value 0.906 | S. cerevisiae deletion strains, locus YOR061W, strain CKA2, stronger effect = lower value 0.953 | S. cerevisiae deletion strains, locus YOR119C, strain RIO1, stronger effect = lower value 0.985 | S. cerevisiae deletion strains, locus YOR231W, strain MKK1, stronger effect = lower value 0.891 | S. cerevisiae deletion strains, locus YOR329C, strain SCD5, stronger effect = lower value 0.985 | S. cerevisiae deletion strains, locus YPL031C, strain PHO85, stronger effect = lower value 0.963 | S. cerevisiae deletion strains, locus YPL153C, strain RAD53, stronger effect = lower value 0.943 | S. cerevisiae deletion strains, locus YPL204W, strain HRR25, stronger effect = lower value 0.945 | S. cerevisiae deletion strains, locus YPL209C, strain IPL1, stronger effect = lower value 0.986 | S. cerevisiae deletion strains, locus YPR025C, strain CCL1, stronger effect = lower value 0.989 | S. cerevisiae deletion strains, locus YPR106W, strain ISR1, stronger effect = lower value 0.965 | S. cerevisiae deletion strains, locus YPR111W, strain DBF20, stronger effect = lower value 0.966 | S. cerevisiae deletion strains, strain NNK1, stronger effect = lower value 0.967 | S. cerevisiae deletion strains, strain TSCII, stronger effect = lower value 0.988
active: S. cerevisiae deletion strains, locus YLR113W, strain HOG1, stronger effect = lower value 0.799 | S. cerevisiae deletion strains, locus YPL256C, strain CLN2, stronger effect = lower value 0.815

O=C(O)CSCC(=O)N1CCc2c([nH]c3ccccc23)C1C(F)(F)F (stereo not drawn)
active: [26] 1.22 [resistant]
inactive: [1] 1.01 | [2] 1.01 | [3] 1.04 | [4] 1.01 | [28] 1 | [5] 0.936 | [6] 0.997 | [7] 1.05 | [8] 1.16 | [9] 1 | [10] 1.02 | [11] 1.03 | [29] 1 | [12] 1.04 | [13] 1.02 | [14] 1.09 | [15] 1.01 | [16] 1 | [17] 1.02 | [18] 1.02 | [19] 1.1 | S. cerevisiae deletion strains, locus YNL128W, strain TEP1, stronger effect = lower value 0.987 | [20] 1.01 | [21] 1.05 | [22] 1.02 | [23] 1.02 | [24] 1.11 | [25] 0.991 | [27] 1.06 | [30] 0.993
